Most compounds without a hit are left out; they make up all but 2.4% or so of the library.
D2 ag-1 – Beta-Arrestin HTS for Positive Allosteric Modulators of the Human D2 Dopamine Receptor: Agonists; AID 624465, 2012; actives 0.084% (n = 360,000); DiscoveRx PathHunter D2 beta-arrestin, luminescence, 90 min; 100% = 57 uM dopamine signal; activation, % (concentration not given with the values); in the data active = activation above about 40%; inconclusive = between about 15% and that limit
Target sequence (P14416 whole entry, looked up): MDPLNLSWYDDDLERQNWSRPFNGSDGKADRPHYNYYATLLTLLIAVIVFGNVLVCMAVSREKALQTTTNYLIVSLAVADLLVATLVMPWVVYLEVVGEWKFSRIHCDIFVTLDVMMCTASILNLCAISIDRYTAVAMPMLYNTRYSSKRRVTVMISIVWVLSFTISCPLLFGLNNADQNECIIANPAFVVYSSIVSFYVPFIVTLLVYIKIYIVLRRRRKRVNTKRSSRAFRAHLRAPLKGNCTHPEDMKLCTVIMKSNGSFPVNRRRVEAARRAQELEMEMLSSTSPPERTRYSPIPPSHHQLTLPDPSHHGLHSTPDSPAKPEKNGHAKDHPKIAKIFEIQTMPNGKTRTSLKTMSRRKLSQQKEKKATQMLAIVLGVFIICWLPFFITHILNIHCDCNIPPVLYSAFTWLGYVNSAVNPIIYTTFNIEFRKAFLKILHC
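DiscoveRx PathHunter D2 beta-arrestin cells (2,100/well) attached overnight, then compound-stimulated 90 min at 37 C in HBSS/10 mM HEPES/0.1% Tween-20 buffer; beta-galactosidase complementation read by luminescence after 1 h at ambient temperature. Dopamine 57 uM final (EC100) as control.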
D2 ag-2 – HTS Assay for Allosteric Agonists of the Human D2 Dopamine Receptor: Primary Screen for Agonists. HEK293 T-REx D2 cells, calcium flux agonist mode. activation, % at 2 µM. actives 0.53% (n = 340,000). AID 485358, 2010;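 active = activation over 3 SD above normal in the single-dose calcium agonist read, cut at about 30% in these data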; note: 0% is about no effect
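In this primary screen, compounds producing a positive calcium signal within 180 s of addition to tetracycline-induced, force-coupled HEK293 Trex D2 cells are flagged; cells are dye-loaded with a no-wash calcium kit beforehand.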
D2 PAM-1 – HTS Assay for Positive Allosteric Modulators of the Human D2 Dopamine Receptor: Primary Screen for Potentiators | D(2) dopamine receptor (Homo sapiens), P14416 | HEK293 T-REx D2, calcium flux, EC20 dopamine potentiation | potentiation, % at 10 µM | actives 0.34% (n = 340,000);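 active = potentiation over 3 SD above the plate norm, cut at about 30% in these data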; note: 0% is about no effect
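Tetracycline-induced HEK293 T-REx cells force-coupled to calcium signalling expressed D2; compounds were pin-added after a 10 s baseline, read kinetically 180 s, then an EC20 dopamine challenge followed with a further 180 s calcium read.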
D2 PAM-2 – Beta-Arrestin HTS for Positive Allosteric Modulators of the Human D2 Dopamine Receptor: Potentiators; DiscoveRx D2 beta-arrestin cells, luminescence, 90 min; 100% = 57 uM dopamine signal; potentiation, % (concentration not given with the values); actives 0.23% (n = 360,000); in the data active = potentiation above about 50%; inconclusive = mostly about 30% to 49%
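D2 cells co-treated with compound plus 50 nM dopamine (EC20) for 90 min at 37 deg C to detect potentiation. Beta-arrestin recruitment was read as enzyme-fragment luminescence after 1 h at ambient temperature. Full response was set by 57 uM dopamine.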
D2 antagonist – HTS Assay for Allosteric Antagonists of the Human D2 Dopamine Receptor: Primary Screen for Antagonists; HEK293 TREx D2 cells, calcium flux, dopamine EC80; inhibition, % at 10 µM; actives 2% (n = 340,000); in the data active = inhibition above about 30%; inactive = below that, where a call was filed; note: 0% is about no effect
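HEK293 T-REx D2 cells, tet-induced, calcium dye no-wash. Cpd pintool add, 180 s kinetic, then EC80 DA, 180 s kinetic. Ca flux read.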
An asterisk follows results filed as active; ? = inconclusive; · = no result given.

SMILES	D2 ag-1	D2 ag-2	D2 PAM-1	D2 PAM-2	D2 antagonist
COc1cccc(N2CCN(C(=O)C3Cc4ccccc4N3C(C)=O)CC2)c1 (stereo unspecified)	·	2	2	·	·
CC1CN(C(=O)N2CCC(C(=O)NCCCc3ccccc3)CC2)c2ccccc2O1 (stereo unspecified)	·	-1	8	·	·
CN1CCN(S(=O)(=O)c2ccc(Oc3ccc(Br)cc3F)nc2)CC1	-1	-1	4	1	34*
CCC(C)NC(=O)CSc1nc2cc3c(cc2c(=O)n1CCCCCC(=O)NCc1ccc(OC)cc1)OCO3 (stereo unspecified)	·	0	7	·	·
Cc1cc(-c2onc3ccc(Cl)cc23)ccc1O	?	-2	0	97*	1
COc1cccc(-c2cn3c(n2)sc2cc(C(=O)NCc4ccccc4F)ccc23)c1	·	0	9	·	·
Cc1ccc(Nc2c(-c3ccc(C)o3)nc3ncccn23)cc1	8	1	13	5	-7
CC(=O)C1=C(C)NC(C)=C(C(C)=O)C1c1ccccc1	41*	0	4	8	-1
Cc1ccn2c(NC3CCCCC3)c(C)nc2c1	1	0	-4	-5	35*
O=C(c1ccc(F)cc1)C1CCN(C(=O)c2ccc(F)cc2)CC1	-2	0	1	1	41*
N/C(=N\OC(=O)c1ccc(OCC(F)(F)F)nc1)c1ccc(Cl)cc1	?	0	4	53*	30*
O=C(Cc1noc2ccccc12)NNC(=S)Nc1ccccc1	-6	·	·	-10	·
Cc1cc(Cl)ccc1OCC(=O)NCCCn1ccnc1	0	-1	-12	-23	5
O=C(Cn1cccc1C(=O)c1ccccc1)NCCN1CCOCC1	-2	1	-15	-4	55*
COc1ccc(Cn2c(CO)cnc2SCc2ccc(C)cc2)cc1	·	0	-2	·	·
Nc1cc(N)cc(-c2nc3ccccc3[nH]2)c1	6	-1	3	53*	27
COc1ccc(N2C(=O)C(Cl)=C(N3CCCC(C)C3)C2=O)cc1 (stereo unspecified)	-4	-1	3	10	-15
Cn1nc(C(F)(F)F)c(C#N)c1N1CCN(c2cccc(C(F)(F)F)c2)CC1	-3	1	-19	-29	43*
CC1CCN(S(=O)(=O)c2ccc3c(c2)CCN3C(=O)CCC(=O)O)CC1	-1	0	-5	-8	10
c1ccc(-n2ncc3c(NC4CCCCCC4)ncnc32)cc1	-3	0	-2	-3	46*
CC(C)(O)C#Cc1ccc(CN2CCN(C3CCCCC3)C(CCO)C2)cc1 (stereo unspecified)	2	0	0	-2	6
Cc1cccc(OCCCN2CCCCCC2)c1	1	0	-15	-20	40*
COc1ccc(-c2cn3c(n2)sc2cc(C(=O)Nc4cc(Cl)ccc4C)ccc23)cc1	·	0	-3	·	·
COc1ccc(CN(Cc2ccco2)c2cnc(S(C)(=O)=O)nc2C(=O)Nc2ccc(F)cc2)cc1	·	3	2	·	·
COc1cccc(-c2nc(-c3ccccc3)c(-c3ccccc3)[nH]2)c1OCC(=O)O	5	1	-4	65*	-6
SMILES	D2 ag-1	D2 ag-2	D2 PAM-1	D2 PAM-2	D2 antagonist
O=C(NNC(=S)NC(=O)C12CC3CC(CC(C3)C1)C2)c1ccncc1	-9	66*	-20	-38	18
Cc1[nH]c2ccccc2c1C1(O)C(=O)N(Cc2ccccc2)c2ccc(Cl)cc21 (stereo unspecified)	·	0	1	·	·
CC1CCN(S(=O)(=O)c2ccc3c(ccn3CC(=O)NCc3ccc(N(C)C)cc3)c2)CC1	·	0	2	·	·
COc1cc(/C=N/Nc2ccc3ccccc3c2)ccc1OC(=O)c1ccco1	8	-1	-5	51*	17
CCOc1ccc(C(C)=O)cc1CN1C(=O)c2ccccc2S1(=O)=O	-2	1	1	-2	34*
CN(C)CCNC(=O)C(=O)NCC(c1cccnc1)N1CCN(c2ccccc2)CC1 (stereo unspecified)	·	0	-2	·	·
COc1c(C)cc(Br)cc1C(=O)Nc1ccccc1C	-9	-2	-3	-5	8
CCn1c(Cc2ccccc2)nnc1SCC(=O)NC(C)(C)C	-2	0	8	-1	8
Cn1c(CCN2CCCCC2)nc2cc(NS(=O)(=O)c3ccc(Cl)cc3)ccc21	-1	0	3	-36	14
COc1ccc(C(=O)c2ccc(N3CCN(C4CC(=O)NC4=O)CC3)cc2)cc1F (stereo unspecified)	-1	0	3	14	34*
O=C(Nc1ccc(Br)cc1)c1cc(S(=O)(=O)N2CCc3ccccc32)ccc1F	·	·	-18	·	·
O=C(CSc1nc2ccsc2c(=O)n1Cc1ccccc1F)NCc1ccccc1Cl	·	0	0	·	·
CC(C)N(Cc1nc(-c2ccc(Cl)cc2)no1)C(=O)c1ccco1	·	0	15	·	·
c1coc(CNc2nc(-c3ccncc3)cs2)c1	2	·	32*	13	·
Cc1cn2c(=O)c(C(=O)N3CCN(c4ccccc4F)CC3)cnc2s1	-2	1	5	5	13
COc1cc(OC)c2c(-c3ccccc3)cc(=O)oc2c1C(CC(=O)N1CCN(c2ccccc2)CC1)c1ccc(N(C)C)cc1 (stereo unspecified)	2	-1	-3	-3	48*
COc1ccc(C(=O)C2CCCN(C/C=C/c3ccccc3OC)C2)c(OC)c1 (stereo unspecified)	-2	-1	-22	-8	86*
CCOC(=O)C1(CCOc2ccccc2)CCN(Cc2ccc(O)c(OCC)c2)CC1	8	0	-14	-26	39*
O=C(CN1CCOCC1)N1CCN(c2ccc([N+](=O)[O-])cc2)CC1	-6	0	-14	-10	83*
Cc1occc1C(=O)Nc1c(F)cc(F)cc1Br	3	0	-12	-9	34*
CCCC(=O)N1CCc2cc(-c3nc(N)sc3C)ccc21	-1	0	-1	-9	15
COCC(=O)N(Cc1nc2sc(C)c(C)c2c(=O)[nH]1)C1CCCCC1	-4	-2	12	-5	31*
Cc1ccc(CNCCCSc2nc(C)cc(C)n2)cc1	-4	0	-14	-3	63*
COc1cc(Cl)c(C)cc1NC(=O)CC1SC(N2CCOCC2)=NC1=O (stereo unspecified)	0	-1	-23	-4	99*

High-throughput results as filed in PubChem BioAssay.
